Hits are enriched below; roughly 6.3% of the tested compounds scored in any of these assays.
Spn PMK inh – blocks S. pneumoniae phosphomevalonate kinase; purified PMK, PK/LDH-coupled NADH absorbance 340 nm; inhibition, % at 10 µM; hit rate 0.49% among 65,000; AID 539;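 active means top-ranked compounds by inhibition in the single 10 µM screen, taking a fixed number of the strongest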;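 further: 0% = full reaction with DMSO carrier and 100% = background rate without enzyme reaction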
DPM-DC inhibit – inhibitors of Streptococcus pneumoniae diphosphomevalonate decarboxylase | purified DPM-DC, PK/LDH coupled NADH fluorescence | calls only at 10 µM | AID 556 | hit rate 0.49% among 65,000;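 active means the 320 compounds with the highest percent inhibition in the single-dose primary screen, excluding strongly autofluorescent ones, cut at about 32% in these data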;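 further: kinetic rate of NADH fluorescence loss reporting ADP formed by the decarboxylase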
MK inhibit – S. pneumoniae mevalonate kinase inhibition | purified MK, PK/LDH-coupled NADH absorbance 340 nm | inhibition, % at 10 µM | AID 555 | hit rate 0.48% among 65,000;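 active means ranked among the strongest by inhibition in the single 10 µM screen, a fixed top-ranked set picked for dose follow-up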
NADH enzymes – blocks coupling enzymes of NAD/NADH assays | coupled PK/LDH NADH assays, four targets | IC50, µM (top dose mostly 10 µM), inactives show at the highest dose inhibition | hit rate 0.02% among 65,000;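 active means single-dose screening hits from any of four coupled enzyme assays that gave an IC50 when retested across doses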;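 further: the DPM-DC format reads NADH fluorescence rather than 340 nm absorbance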
Fluor 339 460 – intrinsic fluorescence of library compounds, ex339/em460 – biochemical, MLSMR library, data from DPM-DC assay, artefact control, profiling panel; compound autofluorescence, ex339/em460 nm, NADH buffer; active compounds read high; 1 = no-compound wells, NADH background; fluorescence fold increase at 10 µM; hit rate 5.5% among 65,000; AID 709;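 active means at 10 µM, mean starting fluorescence two-fold or more over control wells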;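 further: signal is the first read of a kinetic run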
A340 absorber – compounds absorbing at 340 nm | AID 708 | 65,000 tested, under 10 active | compound absorbance at 340 nm, fold over control | fold change at 10 µM;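 active means at 10 µM dose, initial 340 nm absorbance at least 2 fold that of control wells; inactive means change under 2 fold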;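 further: initial absorbance extrapolated from kinetic A340 decline of NADH oxidation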
* marks the source's active call; other numbers are inactive results.

How did N#Cc1ccc(CSc2nnc(NC(=O)CN3C(=O)C4CC=CCC4C3=O)s2)cc1 (stereo not given) do in these assays?
Spn PMK inh: 9.0; DPM-DC inhibit: inactive; MK inhibit: 0.0; NADH enzymes: 3.0%; Fluor 339 460: 1.07; A340 absorber: 1.01

Results for CC(C)N1CC=C2C(C#N)=C(N)C(C#N)(C#N)C(c3ccccc3)C2C1 (stereo not given) ?
Spn PMK inh: 0.0; DPM-DC inhibit: inactive; MK inhibit: 6.0; NADH enzymes: 11.0%; Fluor 339 460: 1.99; A340 absorber: 1.04

Results for OCc1nn2c(c1Br)NC(c1ccccc1)CC2C(F)(F)F (stereo not given) ?
Spn PMK inh: 11.0; DPM-DC inhibit: inactive; MK inhibit: 4.0; NADH enzymes: 6.0%; Fluor 339 460: 1.03; A340 absorber: 1

Results for Oc1ccc(-c2n[nH]c(=S)n2Cc2ccccc2)cc1 ?
Spn PMK inh: 0.0; DPM-DC inhibit: inactive; MK inhibit: active; NADH enzymes: 3.0%; Fluor 339 460: 1.07; A340 absorber: 1

Results for COc1ccc(CNc2oc(-c3cccc4ccccc34)nc2C#N)cc1 ?
Spn PMK inh: 4.0; MK inhibit: 0.0; NADH enzymes: 1.0%; Fluor 339 460: 3.02*; A340 absorber: 1.04

Results for COCCn1cc(C(=O)N2CCCC(C)C2)c2c3ccccc3n(C)c2c1=O (stereo not given) ?
Spn PMK inh: 12.0; MK inhibit: 8.0; NADH enzymes: 10.0%; Fluor 339 460: 4.49*; A340 absorber: 1

How did CCCCc1cc(=O)oc2cc(C)cc(OCC(=O)O)c12 do in these assays?
Spn PMK inh: 4.0; MK inhibit: 8.0; NADH enzymes: 6.0%; Fluor 339 460: 3.82*; A340 absorber: 1.09

What do the screens show for `O=C1CCN2C=Nc3cccc4ccc1c2c34`?
Spn PMK inh: 5.0; MK inhibit: 0.0; NADH enzymes: 3.0%; Fluor 339 460: 3.2*; A340 absorber: 1.07

How did Nc1nnnn1CC(=O)OCc1cccc(Br)c1 do in these assays?
Spn PMK inh: 1.0; DPM-DC inhibit: inactive; MK inhibit: 6.0; NADH enzymes: 2.0%; Fluor 339 460: 1.07; A340 absorber: 1.03

How did COc1ccc(Cl)cc1NC(=O)c1nc2nc(C)cc(C(F)F)n2n1 do in these assays?
Spn PMK inh: 10.0; DPM-DC inhibit: inactive; MK inhibit: 11.0; NADH enzymes: 8.0%; Fluor 339 460: 1.18; A340 absorber: 1.06

How did CCOC(=O)C1CCCN(CC(=O)Nc2c(C(=O)OC)[nH]c3ccc(C)cc23)C1 (stereo not given) do in these assays?
Spn PMK inh: 12.0; DPM-DC inhibit: inactive; MK inhibit: 12.0; NADH enzymes: 12.0%; Fluor 339 460: 2.6*; A340 absorber: 1.05

What do the screens show for `Cc1ccc2oc(-c3ccc(NC(=O)c4ccc5c(c4)OCO5)cc3)nc2c1`?
Spn PMK inh: 4.0; MK inhibit: 0.0; NADH enzymes: 2.0%; Fluor 339 460: 3.66*; A340 absorber: 1.07

How did COC(=O)c1ccc(NC(=O)Cn2nnc3ccccc32)cc1 do in these assays?
Spn PMK inh: 10.0; DPM-DC inhibit: inactive; MK inhibit: 8.0; NADH enzymes: 3.0%; Fluor 339 460: 1.04; A340 absorber: 1.08

What do the screens show for `Cn1c(-c2ccc(Br)o2)nc2ccccc21`?
Spn PMK inh: 11.0; DPM-DC inhibit: inactive; MK inhibit: 11.0; NADH enzymes: 7.0%; Fluor 339 460: 1.16; A340 absorber: 1.06

What do the screens show for `CCOC(=O)c1[nH]c(CSc2nnnn2-c2ccccc2C)c(C(=O)OCC)c1C`?
Spn PMK inh: 16.0; DPM-DC inhibit: inactive; MK inhibit: 10.0; NADH enzymes: 9.0%; Fluor 339 460: 1.08; A340 absorber: 1.01

What do the screens show for `CC(=O)Nc1ccc(-c2nc3c(C)cccc3[nH]2)cc1`?
Spn PMK inh: 8.0; DPM-DC inhibit: inactive; MK inhibit: 4.0; NADH enzymes: 10.0%; Fluor 339 460: 2.13*; A340 absorber: 1.07

Results for O=C(c1ccc2ccccc2c1)N1CCN(c2ccc(O)cc2)CC1 ?
Spn PMK inh: 26.0*; DPM-DC inhibit: inactive; MK inhibit: 5.0; NADH enzymes: 10.0%; Fluor 339 460: 1.01; A340 absorber: 1.01

What do the screens show for `O=C1CC(c2cccs2)c2cc3c(cc2N1)OCCO3` (stereo not given)?
Spn PMK inh: 0.0; DPM-DC inhibit: inactive; MK inhibit: 7.0; NADH enzymes: 2.0%; Fluor 339 460: 1.12; A340 absorber: 1.03

Results for Cc1cccc(C2Nc3ccccc3C(=O)N2c2ccccc2)n1 (stereo not given) ?
Spn PMK inh: 3.0; MK inhibit: 3.0; NADH enzymes: 3.0%; Fluor 339 460: 2.16*; A340 absorber: 1.05

Results for Cc1cc(C)c2[nH]c(=O)c(C(c3nnnn3C(C)(C)C)N3CCN(C(=O)c4ccco4)CC3)cc2c1 (stereo not given) ?
Spn PMK inh: 1.0; DPM-DC inhibit: inactive; MK inhibit: 15.0; NADH enzymes: 15.0%; Fluor 339 460: 2.41*; A340 absorber: 1.06

Results for CCOC(=O)N1CCN(C(=O)COc2ccc3c(c2)C(=O)CC2(CCN(C(C)=O)CC2)O3)CC1 ?
Spn PMK inh: 14.0; MK inhibit: 0.0; NADH enzymes: 7.0%; Fluor 339 460: 5.05*; A340 absorber: 1.02

Results for COC(=O)c1ccc(-c2nc3ccccc3o2)cc1 ?
Spn PMK inh: 3.0; MK inhibit: 0.0; NADH enzymes: 2.0%; Fluor 339 460: 4.57*; A340 absorber: 1.06

Results for CCCNC(=O)c1c(C)cc(=O)oc1C ?
Spn PMK inh: 16.0; DPM-DC inhibit: inactive; MK inhibit: 0.0; NADH enzymes: 12.0%; Fluor 339 460: 2.06*; A340 absorber: 1.22

What do the screens show for `Cc1ccc(C)c(OCCOCCN2CCOCC2)c1`?
Spn PMK inh: 0.0; DPM-DC inhibit: inactive; MK inhibit: 1.0; NADH enzymes: 0.0%; Fluor 339 460: 1.09; A340 absorber: 1.03

What do the screens show for `CCS(=O)(=O)N1CCc2cc(OC)c(OC)cc2C1`?
Spn PMK inh: 0.0; DPM-DC inhibit: inactive; MK inhibit: 6.0; NADH enzymes: 2.0%; Fluor 339 460: 1.15; A340 absorber: 1

How did O=C1N=C(c2ccccc2)C(c2ccccc2)N1 (stereo not given) do in these assays?
Spn PMK inh: 0.0; MK inhibit: 9.0; NADH enzymes: 5.0%; Fluor 339 460: 2.22*; A340 absorber: 1.05

How did COc1nc(-c2ccccc2)ccc1-c1noc(-c2ccc(F)cc2)n1 do in these assays?
Spn PMK inh: 17.0; MK inhibit: 9.0; NADH enzymes: 13.0%; Fluor 339 460: 3.84*; A340 absorber: 1.07
